Several values for one entry are separate records, joined by “and”; a condition that tells them apart may be missing. Identical values can stand only once. This is part of a sample that, as a whole, favours compounds with a hit. Of some 83,000 tested, about 20% had one in any assay.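 Testing used 96-well plates and a 48-hour single-concentration exposure. Example: -40 means 40% of the starting cells died.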 Activity calls are given as the source filed them. Rule for the calls: active = growth percent below 10; inactive = the rest.
Columns and labels:
Experiment in all cases: NCI-60 one-dose screen, 48 h (100 = growth as untreated, 0 = no growth, -100 = all killed)
[1] = tested on: SR leukemia; details: 10 µM unless noted
[2] = tested on: RPMI-8226 leukemia
[3] = tested on: OVCAR-8 ovarian
[4] = tested on: OVCAR-5 ovarian
[5] = tested on: OVCAR-4 ovarian
[6] = tested on: SK-OV-3 ovarian; details: 10 µM unless noted
[7] = tested on: IGROV1 ovarian
[8] = tested on: OVCAR-3 ovarian; details: 10 µM unless noted
[9] = tested on: HS 578T breast; details: 10 µM unless noted
[10] = tested on: NCI/ADR-RES ovarian
[11] = tested on: T-47D breast
[12] = tested on: BT-549 breast
[13] = tested on: MDA-MB-435 melanoma
[14] = tested on: SW-620 colon
[15] = tested on: MCF7 breast
[16] = tested on: HCT-116 colon; details: 10 µM unless noted
[17] = tested on: HCC-2998 colon
[18] = tested on: KM12 colon; details: 10 µM unless noted

Measured: growth

CCC1OC(OC)C=CC1=O (stereo unspecified)
inactive: [1] 81.5% | [2]; 10 µM unless noted 110% | [3]; 10 µM unless noted 117% | [4]; 10 µM unless noted 123% | [5]; 10 µM unless noted 103% | [6] 102% | [7]; 10 µM unless noted 137% | [8] 95.4% | [9] 96.9% | [10]; 10 µM unless noted 111% | [11]; 10 µM unless noted 95.1% | [12]; 10 µM unless noted 88.8% | [13]; 10 µM unless noted 98.6% | [14]; 10 µM unless noted 100% | [15]; 10 µM 89.9% | [16] 96.5% | [17]; 10 µM unless noted 122%

CCC(CCCN(CC)CCc1ccccc1)OC(=O)c1cc(OC)c(OC)c(OC)c1 (stereo unspecified)
inactive: [1] 78.7% | [2]; 10 µM unless noted 85% | [3]; 10 µM unless noted 92.2% | [4]; 10 µM unless noted 84.8% | [5]; 10 µM unless noted 82.6% | [6] 83.5% | [7]; 10 µM unless noted 78.1% | [8] 92.2% | [9] 81.3% | [10]; 10 µM unless noted 83.3% | [11]; 10 µM unless noted 77.8% | [12]; 10 µM unless noted 99.6% | [13]; 10 µM unless noted 100% | [14]; 10 µM unless noted 82.9% | [15]; 10 µM 85.9% | [16] 75.3% | [17]; 10 µM unless noted 96.4% | [18] 96.6%

O=C(Oc1cccc2cccnc12)c1ccccc1
inactive: [1] 43.7% | [2]; 10 µM unless noted 83.3% and 113% | [3]; 10 µM unless noted 84.9% and 98.6% | [4]; 10 µM unless noted 105% and 107% | [5]; 10 µM unless noted 84.6% and 116% | [6] 106% | [7]; 10 µM unless noted 113% | [9] 74.9% and 123% | [10]; 10 µM unless noted 87% and 106% | [11]; 10 µM unless noted 38.6% and 95.2% | [12]; 10 µM unless noted 101% and 107% | [13]; 10 µM unless noted 88% | [14]; 10 µM unless noted 49.7% and 104% | [15]; 10 µM 55.1% and 102% | [16] 32.8% and 102% | [17]; 10 µM unless noted 108% and 104%
7.19% (active) and 115% (inactive): [8]

O=C(CC1(O)C(=O)Nc2c(Cl)ccc(Cl)c21)c1ccc(Cl)cc1Cl (stereo unspecified)
inactive: [1] 86.9% | [2]; 10 µM unless noted 99.9% | [3]; 10 µM unless noted 107% | [4]; 10 µM unless noted 110% | [5]; 10 µM unless noted 87.9% | [6] 84.9% | [7]; 10 µM unless noted 97.6% | [8] 106% | [9] 94% | [10]; 10 µM unless noted 106% | [11]; 10 µM unless noted 75.5% | [12]; 10 µM unless noted 90.2% | [13]; 10 µM unless noted 91.6% | [14]; 10 µM unless noted 105% | [15]; 10 µM 91.6% | [16] 89.9% | [17]; 10 µM unless noted 110%

C[N+](C)=c1ccc2nc3c(cc(NCCCNc4cc5oc6cc(=[N+](C)C)ccc-6nc5c5ccccc45)c4ccccc43)oc-2c1
inactive: [4]; 10 µM unless noted 68.5% | [6] 90.1% | [7]; 10 µM unless noted 19.1% | [9] 87.4% | [11]; 10 µM unless noted 46.2% | [12]; 10 µM unless noted 61.6% | [17]; 10 µM unless noted 23.7% | [18] 17.5%
active: [1] 6.05% | [2]; 10 µM unless noted 2.21% | [3]; 10 µM unless noted -5.6% | [5]; 10 µM unless noted -100% | [8] -54.5% | [10]; 10 µM unless noted 6.53% | [13]; 10 µM unless noted -82.1% | [14]; 10 µM unless noted -25.5% | [15]; 10 µM -52.4% | [16] -36.9%

COc1ccc(-c2cscc2N)cc1
active: [12]; 100 µM -32.7%
inactive: [1] 59.1% [100 µM] | [2]; 10 µM 88.7% | [2]; 100 µM 23.7% | [3]; 10 µM 77.6% | [3]; 100 µM 48.9% | [4]; 10 µM 87.5% | [4]; 100 µM 78.9% | [5]; 10 µM 103% | [5]; 100 µM 45.3% | [6] 80.2% [100 µM] | [7]; 10 µM 91.1% | [7]; 100 µM 58% | [10]; 10 µM 77.8% | [10]; 100 µM 78.1% | [11]; 10 µM 60% | [11]; 100 µM 17.3% | [12]; 10 µM 69.5% | [13]; 10 µM 79.1% | [13]; 100 µM 30.4% | [14]; 10 µM 88.5% | [14]; 100 µM 48.4% | [15]; 10 µM 47.3% | [15]; 100 µM 19.9% | [17]; 10 µM 80.1% | [17]; 100 µM 39.6%

CC(=Nc1ccc(N(C)C)cc1)c1ccccc1
active: [2]; 10 µM unless noted 7.42%
inactive: [1] 32.6% | [3]; 10 µM unless noted 25.7% | [4]; 10 µM unless noted 106% | [5]; 10 µM unless noted 69.9% | [6] 73% | [7]; 10 µM unless noted 58.8% | [8] 25.3% | [9] 74.2% | [10]; 10 µM unless noted 74.7% | [11]; 10 µM unless noted 39.6% | [12]; 10 µM unless noted 58.3% | [13]; 10 µM unless noted 54.4% | [14]; 10 µM unless noted 42.6% | [15]; 10 µM 20.8% | [16] 50% | [17]; 10 µM unless noted 58.2% | [18] 42.6%

From PubChem BioAssay (NCI)
